# Laboratory results reported in PubChem BioAssay AID1851 (National Center for Advancing Translational Sciences (NCATS), 2009).
# Among all 16,000 compounds or so, about 2,600 (16%) were called active. Not shown: some 20% with an inconclusive outcome. This excerpt belongs to a sample that is enriched for actives. Values without a mark were called inactive. Calls come from the whole dose curve; as a rule, active = well fitted curve in the direction sought with a large enough effect; inconclusive = small, poorly fitted or top-dose-only effect, or effect the other way; inactive = no such curve, though single readings can be large or run the other way.
# Target: Cytochrome P450 2D6 (Homo sapiens) (UniProt P10635)
# Sequence (P10635 whole entry, looked up): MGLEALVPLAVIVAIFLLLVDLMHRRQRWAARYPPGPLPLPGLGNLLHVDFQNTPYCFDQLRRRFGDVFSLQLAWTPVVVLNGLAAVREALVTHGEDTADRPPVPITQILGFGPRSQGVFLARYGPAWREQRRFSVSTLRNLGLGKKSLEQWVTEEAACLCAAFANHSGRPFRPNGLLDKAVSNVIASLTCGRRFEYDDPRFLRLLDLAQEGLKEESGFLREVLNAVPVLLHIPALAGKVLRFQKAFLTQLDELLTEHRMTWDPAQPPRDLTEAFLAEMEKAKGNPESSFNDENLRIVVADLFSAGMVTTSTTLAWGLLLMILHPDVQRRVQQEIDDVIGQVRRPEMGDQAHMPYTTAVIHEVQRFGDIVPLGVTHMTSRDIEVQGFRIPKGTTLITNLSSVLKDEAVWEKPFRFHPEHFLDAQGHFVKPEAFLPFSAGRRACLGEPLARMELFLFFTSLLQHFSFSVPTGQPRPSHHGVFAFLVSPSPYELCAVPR
# Assay: Cytochrome panel assay with activity outcomes
# Settings: recombinant CYP, pro-luciferin dealkylation, luminescence, p450-cyp2d6; series mostly up to 57.1 µM; activity, negative = inhibition: at the top concentration
# % is set by controls: 0 for no effect and ±100 for the full control effect.
Compound,"activity, negative = inhibition",AC50
CN[C@H](Cc1ccccc1)c1cccc(OC)c1O,,39.8 nM (active)
OC1(c2ccc(F)cc2)CCNC1 (centres undefined),-4.2%,
Oc1ccc2c3c1O[C@H]1c4[nH]c5c(c4C[C@@]4(O)[C@@H](C2)N(CC2CC2)CC[C@]314)C[C@]1(O)[C@H]2Cc3ccc(O)c4c3[C@@]1(CCN2CC1CC1)[C@@H]5O4,-4.33%,
CCOC(=O)N(c1ccccc1)P1(=S)OCCO1,4.06%,
Cc1ccc(N2C(=O)/C(=C/c3ccc(CN(CCC#N)S(C)(=O)=O)o3)C(=O)NC2=S)cc1C,4.47%,
CS(=O)(=O)N1CCCC(C(=O)N2CCC3(CC2)OCCO3)C1 (centres undefined),,inactive
O[C@@H]1[C@H](O)[C@H]2[C@@H](O)CCN2C[C@@H]1O,10.3%,
Cc1cc(OCC(=O)OC(C)C)c2c3c(c(=O)oc2c1)CCCC3,-19.9%,
CCCN(CCC)[C@@H]1CCc2c(OC)cccc2[C@@H]1C,5.27%,
COc1ccc(C2NCc3ccc4c(c3-n3cccc32)OCO4)cc1OC (centres undefined),,398 nM (active)
CCOP(=O)(CN(CC)CCNP(=O)(OCC)OCC)OCC,7.73%,
c1ccc2c(c1)OC[C@@H](C1=NCCN1)O2,,631 nM (active)
COc1ccccc1N1CCNCC1,-9.83%,
COc1ccc2c(c1)CN([C@H](C)[C@@H]1CC[C@@H]3[C@H]4CC[C@H]5C[C@@H](O)CC[C@@]5(C)[C@H]4CC[C@]31C)CO2,,3160 nM (active)
COCCNC(=S)N1C2CCC1CC(NC(=O)NC13CC4CC(CC(C4)C1)C3)C2 (centres undefined),5.78%,
O=C(Oc1ccccc1)N1CCC2(CCCN(C(c3ccccc3)c3ccccc3)C2)CC1,-0.788%,
CCOC(=O)C1=C(C)OC(N)=C(C#N)C12C(=O)N(C)c1ccccc12 (centres undefined),22.5%,
C[C@@]12C(=O)OC(=O)[C@@]1(C)[C@H]1CC[C@@H]2O1,-0.0372%,
C=Cn1ccnc1P(=S)(c1nccn1C=C)C1CCCCC1,15.2%,
C[C@@]12CC[C@H](O[C@@H]3O[C@H](CO)[C@@H](O)[C@H](O)[C@@H]3O)C[C@@H]1CC[C@H]1[C@H]2CC[C@@]2(C)[C@@H](C3=CCOC3=O)CC[C@]12O,-0.449% [at 11.4 µM],
CC1=C2C(=O)[C@@H]3[C@@H](CC=C4C[C@@H](O)CC[C@@]43C)[C@H]2CC[C@@]12O[C@H]1C[C@H](C)CN[C@H]1[C@@H]2C,9.41% [at 11.4 µM],
COc1ccc(C[C@H]2NC[C@H](O)[C@@H]2OC(C)=O)cc1,,7940 nM (active)

Compound,"activity, negative = inhibition",AC50
COCCNC(=S)NC1CC2CCCC(C1)N2Cc1cccs1 (centres undefined),,398 nM (active)
CCN1CCN(Cc2cc(OC)c(OC)cc2[N+](=O)[O-])CC1,,6310 nM (active)
N#Cc1ccc(CN2CC[C@@]3(CCCNC3)C2)cc1,-9.13%,
C=CCN1C(=O)c2ccccc2Sc2ccc(C(=O)N3CCC4(CC3)OCCO4)cc21,-5.85%,
CCc1ccccc1NC(=O)NC1CC2CCC(C1)N2Cc1cccs1 (centres undefined),,6310 nM (active)
CCC(CC)C(=O)NC1CCSC1=O (centres undefined),0.616%,
C[C@@H](Cc1ccccc1)NCCC(c1ccccc1)c1ccccc1,,10 nM (active)
CCC1(CCSC(=N)N)C(=O)NC(=O)NC1=O,12.5% [at 11.4 µM],
CN(C)C=C1C(=O)N(C2CCCCC2)C(=O)N(C2CCCCC2)C1=O,10.7%,
NC(N)=Nc1ccc2[nH]c3c(c2c1)C[C@]1(O)[C@@H]2Cc4ccc(O)c5c4[C@]1(CCN2CC1CC1)[C@@H]3O5,8.91%,
COc1cc(/C=N/NC(=O)CN2CC(c3ccccc3)CC2=O)ccc1OC(=O)N(C)C (centres undefined),-1.46%,
N=C(N)SCc1ccc(Cl)c2ccccc12 (tested in a mixture with another compound),,3160 nM (active)
CCCn1c(=O)c2[nH]c(C3CCCC3)nc2n(CCCOC(=O)c2ccc(S(=O)(=O)F)cc2)c1=O,,inactive
CC(C)CN1CC2(CCN(C(=O)Oc3ccccc3)CC2)C1,11.2%,
COC(=O)c1c(C)ccc2c(O)c3c(cc12)C(=O)c1c2c(cc(O)c1C3=O)[C@@]1(C)O[C@@](C)(O2)[C@@H](O)[C@H](N(C)C)[C@H]1O,-17.5% [at 11.4 µM],
CN1C[C@H](C(=O)N[C@@]2(C)O[C@@]3(O)[C@H]4CCCN4C(=O)[C@@H](Cc4ccccc4)N3C2=O)C=C2c3cccc4[nH]cc(c34)C[C@@H]21,-1.39% [at 11.4 µM],
C=C1C/C(=C\C)C(=O)O[C@@H]2CCN3CC=C(COC(=O)[C@@]1(C)O)[C@H]23,3.61% [at 25.6 µM],
CN1C(=O)CCS(=O)(=O)[C@@H]1c1ccc(Cl)cc1,2.18% [at 25.6 µM],
CO[C@H]1[C@H](O)[C@H](O[C@@H]2[C@H](Oc3cccc4c(O)c5c(=O)oc6ccc(C)c7c(=O)oc(c34)c5c67)O[C@@H](C)[C@H](O)[C@H]2O)O[C@@H](C)[C@@H]1O,19.6% [at 11.4 µM],
C[C@]1(O)CC[C@H]2[C@@H]3[C@@H](O)CC4=CC(=O)CC[C@@]4(C)[C@H]3CC[C@]21C,10.5% [at 11.4 µM],
CCN1C[C@@]2(COC)[C@H]3[C@@H](OC)[C@H]4C1[C@@]3([C@H](OC)C[C@@H]2O)[C@H]1C[C@@]2(O)[C@@H](OC(=O)c3ccccc3)[C@@H]1[C@@]4(OC(C)=O)[C@H](O)[C@@H]2OC,-3.27% [at 25.6 µM],
COc1cccc(-n2c(O)c(C=NCCN3CCOCC3)c(=O)[nH]c2=O)c1,-36.7%,
